Assay results as given in publication PMC4336329 (PLoS ONE, 2015).
About 14,000 (4.5%) of roughly 310,000 compounds showed an effect of 50% or more. Effects have a minus sign here. The list comes from a sample in which strong results are over-represented; it also holds similar structures and randomly drawn compounds.

These molecules were tested against human ether-à-go-go-related gene (hERG) potassium channel (human, UniProt Q12809) (assay: primary screen, population patch clamp on CHO cells stably expressing hERG; higher = less effect of the substance).
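Further: peak tail current of the secondary pulse compared with the same well before compound.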

Sequence of human ether-à-go-go-related gene (hERG) potassium channel (Q12809 whole entry, looked up): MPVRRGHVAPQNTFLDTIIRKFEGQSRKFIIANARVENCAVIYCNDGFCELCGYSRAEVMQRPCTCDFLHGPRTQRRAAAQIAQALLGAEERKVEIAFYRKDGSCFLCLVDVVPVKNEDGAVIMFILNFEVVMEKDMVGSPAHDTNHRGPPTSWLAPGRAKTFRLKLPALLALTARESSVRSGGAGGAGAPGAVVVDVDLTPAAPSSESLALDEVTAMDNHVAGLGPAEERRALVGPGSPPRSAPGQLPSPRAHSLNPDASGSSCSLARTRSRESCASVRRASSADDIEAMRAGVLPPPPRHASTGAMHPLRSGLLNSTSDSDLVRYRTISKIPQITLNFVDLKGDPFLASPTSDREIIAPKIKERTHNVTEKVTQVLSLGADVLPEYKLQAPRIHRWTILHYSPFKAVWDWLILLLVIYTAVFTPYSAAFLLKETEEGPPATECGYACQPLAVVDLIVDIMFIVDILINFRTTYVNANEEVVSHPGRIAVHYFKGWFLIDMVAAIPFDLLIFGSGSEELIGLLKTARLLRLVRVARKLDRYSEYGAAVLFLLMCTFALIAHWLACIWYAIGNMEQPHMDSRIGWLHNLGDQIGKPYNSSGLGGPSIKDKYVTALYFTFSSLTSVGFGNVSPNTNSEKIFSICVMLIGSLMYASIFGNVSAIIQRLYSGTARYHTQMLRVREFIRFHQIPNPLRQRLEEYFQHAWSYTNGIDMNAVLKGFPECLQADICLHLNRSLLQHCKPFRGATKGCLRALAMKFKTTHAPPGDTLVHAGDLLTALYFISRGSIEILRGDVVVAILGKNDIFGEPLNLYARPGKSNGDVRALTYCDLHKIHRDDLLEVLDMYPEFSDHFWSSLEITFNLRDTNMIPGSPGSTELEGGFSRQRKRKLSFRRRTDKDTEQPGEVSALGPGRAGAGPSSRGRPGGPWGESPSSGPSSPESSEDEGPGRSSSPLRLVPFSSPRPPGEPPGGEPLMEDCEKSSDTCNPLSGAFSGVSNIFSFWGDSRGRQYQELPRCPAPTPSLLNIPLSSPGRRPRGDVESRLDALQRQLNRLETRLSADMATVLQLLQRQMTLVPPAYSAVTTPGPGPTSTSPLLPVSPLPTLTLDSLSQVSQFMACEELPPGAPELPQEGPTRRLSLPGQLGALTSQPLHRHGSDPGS

Structure (SMILES)	hERG current change (%, negative = inhibition) at 10uM [%]
COc1ccc(C(=O)NC2CC(C)(C)Cc3c2cnn3-c2ccccc2C)o1 (stereo not drawn)	-30.5
CCN(CC)Cc1c(O)ccc2c(=O)c(-c3ccc(Cl)cc3)coc12	-58.4
CC(OC(=O)C1CCCC1)C(=O)Nc1ncc(Cl)cc1Cl (stereo not drawn)	-2.36
COc1cccc(-c2cccc(NC(=O)C3CCN(Cc4cnn(C)c4)CC3)c2)c1	-15.6
CC1(C(=O)NCC2CCCO2)Oc2cccnc2NC1=O (stereo not drawn)	5.86
Cc1cccc(N2CN=C3SCC(=O)N3C2)c1	0.175
CCn1c(SCC(=O)NCC(=O)Nc2ccc(F)cc2)nnc1-c1cccs1	-25.1
O=C(/C=C/c1ccccc1[N+](=O)[O-])NCCCn1ccnc1	2.43
CC(C)COC(=O)C(C#N)c1nc2ccccc2nc1N1CCN(Cc2ccccc2)CC1 (stereo not drawn)	-12
CN1CCc2c(sc3c2C(=O)NC(/C=C\c2ccccc2)N3)C1 (stereo not drawn)	-58.6
CNc1nc(C)nc(-n2nc(C)cc2C)n1	15.8
CCCc1ccc(Oc2cc(N3CCOCC3)nc(-c3ccccc3)n2)cc1	21.5
FC(F)(F)c1ccc2c(c1)ncn2C1CCN(Cc2nnnn2C2CCCCC2)CC1	-59.6
CC(C)CCn1nnnc1C(c1ccc(F)cc1)N1CCN(C(=O)c2ccco2)CC1 (stereo not drawn)	-38.1
CCOc1cc(C)c(S(=O)(=O)Nc2ccc3cn[nH]c3c2)cc1C	25.2
COc1cc(Cl)ccc1OCc1cc(C(=O)NC(C)Cc2cnccn2)no1 (stereo not drawn)	-53.8
CCN1C(=O)c2ccccc2Sc2ccc(C(=O)NCCC(C)C)cc21	-7.94
COC(=O)CSc1nnc(COc2ccc3ccccc3c2)o1	19
Cc1ccc2nc(SCC(=O)N3CCC(C)CC3)nc(=O)n2c1	-9.74
Cc1nc(Cl)c(C(=O)Nc2cccc(F)c2)c(C)c1Cl	-5.95
Cc1ccc(-c2c[n+](Cc3cccc(Cl)c3)c3n2CCC3)cc1.[Br-]	-57.7
O=C(Nc1ccc(N2CCOCC2)cc1)NC1CCCCC1	6.25
COc1ccc(C2c3ccc(O)cc3Oc3ncn4nc(-c5cccnc5)nc4c32)cc1OC (stereo not drawn)	-56.9
O=C(NCc1ccc2c(c1)OCO2)C1Cc2ccccc2CN1C(=O)c1ccco1 (stereo not drawn)	-59
O=C(NCCCN1CCC(Cc2ccccc2)CC1)C1CCN(S(=O)(=O)N2CCC3(CC2)OCCO3)CC1	-42.7
CN(C)CCCN(C(=O)c1ccc2c(c1)CCCC2)c1nc2cc3c(cc2s1)OCO3.Cl	-71

Structure (SMILES)	hERG current change (%, negative = inhibition) at 10uM [%]
Cc1ccc(-n2ncc3c2CC(C)(C)CC3NC(=O)CCN2CCCCC2=O)cc1 (stereo not drawn)	3.16
CCC(C(=O)NCCN1CCOCC1)n1c2ccccc2c2nc(=O)cc(C)n21 (stereo not drawn)	23.1
CCOC(=O)N1CCC(N2Cc3cccc(C(=O)Nc4ccc(CC)cc4)c3C2=O)CC1	-42.6
CCOc1ccc(S(=O)(=O)N2CCCC(C(=O)N3CCN(c4ccccc4)CC3)C2)cc1 (stereo not drawn)	-56.3
CCC(=O)Nc1cccc(-c2nnc(-c3cccc(NC(=O)CC)c3)o2)c1	7.83
CCN1CCN(c2ccc(S(=O)(=O)N3CCCCC3)cc2NC(=O)c2cccc(C)c2)CC1	-37.4
CN(C(=O)COC(=O)C12CC3CC(CC(Cl)(C3)C1)C2)C1(C#N)CCCCC1	-53.5
CC1CN(c2ncnc3c2c(-c2ccccc2)cn3-c2ccc(F)cc2)CC(C)O1 (stereo not drawn)	12
Cc1ccc(NC(=O)c2ccc(Oc3ncccn3)cc2)cc1	12.2
O=C(Nc1ccc(F)cc1)N1CCN(C/C=C/c2ccccc2)CC1	-68.6
Cc1cc(OC(C)C(=O)N/N=C/CC(C)c2ccccc2)ccc1Cl (stereo not drawn)	16.1
CCOc1cccc(OCCOCCN(C)C)c1.O=C(O)C(=O)O	0.719
Cc1ccc2oc(C(=O)NCCC3CCCCO3)c(C)c2c1 (stereo not drawn)	-11.5
CCOc1ccc(S(=O)(=O)N(CC(=O)Nc2cccnc2)c2ccc(F)cc2)cc1	2.96
CCOCC(=O)Nc1cc([N+](=O)[O-])ccc1OC	15.7
CCN(C(=O)COC(=O)c1ccc(C)c(S(=O)(=O)N2CCOCC2)c1)C1CCS(=O)(=O)C1 (stereo not drawn)	1.32
O=C(Nc1ccc(Cl)cc1C(F)(F)F)c1ccccc1	8.81
COCCCN1CC(=O)N2C(c3cccc(OC)c3)c3[nH]c4ccccc4c3C[C@H]2C1=O (stereo partly drawn)	-14.3
CCSc1nsc(NC(=O)Nc2cccc(C(C)=O)c2)n1	10.5
Cc1ccc(C(=O)N/C(=C\c2ccco2)C(=O)NCCCN2CCOCC2)cc1C	-12.7
COc1ccc(C(c2nnnn2Cc2ccccc2)N2CCN(c3nc4ccccc4s3)CC2)cc1 (stereo not drawn)	13.7
CCOC(=O)C1(CCCc2ccccc2)CCN(C(=O)Cn2nc(C)nc2C)CC1	-24.6
O=[N+]([O-])c1ccccc1S(=O)(=O)NCCc1ccncc1	14.9
CN1CCN(c2ccc(S(=O)(=O)N3CCCCC3)cc2NC(=O)Cc2ccc(Cl)cc2)CC1	-72
O=[N+]([O-])c1cc2c(cc1Br)CCN2	11.2
